Screening results from PubChem BioAssay.
SMN2 splice enh: enhancers of SMN2 splice variant expression; HEK293 SMN2-luciferase splicing reporter, luminescence, 30-36 h; Potency, µM (top dose mostly 46.1 µM), inactives show at the highest dose activity change, positive = activation, hits mostly activators; 210,000 tested, 2.8% active; AID 1458; further: % of control where 0% means no effect; nearly all actives have a fitted effect of over 55% in size
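HEK293 cells carry an SMN2 […]–luciferase reporter in which exon 7 inclusion puts luciferase in frame. Cells were plated 10-12 h before compound addition, then incubated 30-36 h at 37C. ONE-Glo luminescence was read; sodium butyrate at 4.5 mM final served as control.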
NPC1 prom act: activators of NPC1 promoter; Huh7 NPC1 promoter luciferase reporter, 24 h; AID 485313; 320,000 tested, 2.4% active; Potency, µM (titrated, usually from 9.22 µM), without a hit: top-dose activation, most hits filed as activators; further: % of control where 0% means no effect; nearly all actives have a fitted effect of over 60% in size
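NPC1 promoter–luciferase Huh7 cells; 24 h compound; luminescence.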
ELG1 genotox: induces genotoxicity in HEK293T cells with luciferase-tagged ELG1; HEK293T ELG1-luciferase reporter, luminescence, 16 h; AID 504466; Potency, µM (top dose mostly 46 µM), without a hit: at the top dose activity change, positive = activation, actives largely listed as activators; 330,000 tested, 1.3% active; further: % of control where 0% means no effect; nearly all actives have a fitted effect of over 60% in size
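Reporter readout depends on ELG1 protein level, which increases with genetic stress. After 16 hr compound exposure at 37 °C, luciferase activity was quantified using ONE-Glo.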
FLuc counter: firefly luciferase modulation, counter-screen for miR-21 project; AID 588342; P08659; Potency, µM (top dose mostly 57.5 µM), without a hit: at the top dose activity change, negative = inhibition, actives largely listed as inhibitors; purified FLuc, Km substrates, luminescence inhibition; 360,000 tested, 6.9% active;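 further: plate controls were vehicle for no effect and reference inhibitor for full effect; nearly all actives have a fitted effect of over 55% in size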
Target sequence (P08659 whole entry, looked up): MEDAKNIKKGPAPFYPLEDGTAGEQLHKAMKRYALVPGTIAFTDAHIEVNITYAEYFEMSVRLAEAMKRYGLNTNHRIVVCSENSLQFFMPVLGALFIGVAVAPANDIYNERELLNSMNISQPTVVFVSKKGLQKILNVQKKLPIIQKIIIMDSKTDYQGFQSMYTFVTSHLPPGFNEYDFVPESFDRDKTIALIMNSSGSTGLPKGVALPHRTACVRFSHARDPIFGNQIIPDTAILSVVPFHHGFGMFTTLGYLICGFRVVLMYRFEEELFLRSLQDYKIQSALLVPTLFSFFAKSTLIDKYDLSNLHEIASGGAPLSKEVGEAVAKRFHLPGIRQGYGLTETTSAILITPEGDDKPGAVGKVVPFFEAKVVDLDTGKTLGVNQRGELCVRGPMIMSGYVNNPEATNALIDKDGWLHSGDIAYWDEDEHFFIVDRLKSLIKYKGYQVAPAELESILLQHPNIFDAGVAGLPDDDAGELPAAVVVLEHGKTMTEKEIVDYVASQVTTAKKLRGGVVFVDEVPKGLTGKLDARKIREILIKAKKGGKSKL
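Biochemical qHTS of compounds, final roughly 60 µM downward over six points, against 10 nM purified firefly luciferase using Km concentrations of substrates (10 uM D-luciferin, 10 uM ATP) in Tris acetate pH 7.5 buffer; luminescence output.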
Rab9 prom act: Rab9 promoter activation; Huh7 Rab9 promoter-luciferase reporter, luminescence, 24 h; Potency, µM (highest dose often 9.22 µM), for inactives: at the top dose activation, negative = inhibition, most hits filed as activators; 320,000 tested, 2.8% active; AID 485297; further: % of control where 0% means no effect; nearly all actives have a fitted effect of over 60% in size
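Cells were plated at 1500 per well in reduced-serum medium with 10% FBS and left 2 h. Compound in DMSO was then added for 24 h at 37 °C. Reporter signal was read by luminescence after 10 min with luciferase detection reagent.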
* = called active by the depositor; ? = inconclusive; nt = not tested or not shown; [ ] = remark or other dose. Most compounds without a hit are left out; they make up all but 7.5% or so of the library. The call rests on the fitted dose curve; in most records, active means well fitted curve in the direction sought with a large enough effect; inconclusive means small, poorly fitted or top-dose-only effect, or another doubt; inactive means no such curve, though single readings can be large; an effect the other way counts as inactive or inconclusive. Potency means the concentration at half of the fitted maximal effect.

SMILES	SMN2 splice enh	NPC1 prom act	ELG1 genotox	FLuc counter	Rab9 prom act
N/C(=N\OC(=O)C(c1ccccc1)c1ccccc1)c1ccccn1	-4.3%	-2.0%	6.0%	5.3%	-2.1%
CCCCc1cc2c(cn1)=C(OC(=O)C1CCCC1)C(C)(OC(=O)CC)C(=O)C=2 (stereo not given)	-2.0%[9.22 µM]	nt	nt	nt	nt
COCCn1c(C)cc(C2=NNC(=Nc3ccccc3)SC2)c1C	?	0.355µM*	?	0.757µM*	0.398µM*
O=C(CCNC(=O)c1ccco1)Nc1nc2ccccc2s1	nt	25.6%	8.7%	?	?
COCC(=O)Nc1cc(Cl)ccc1C	-1.3%	2.8%	0.0%	-3.0%	0.5%
COc1ccc(-c2onc(C)c2C)cc1S(=O)(=O)Nc1cccc(C#N)c1	nt	nt	nt	-18.8%	nt
Cc1ccnc(NC(=O)c2ccc3c(c2)NC(=O)C(C)S3)c1 (stereo not given)	nt	0.708µM*	?	1.9µM*	0.631µM*
COC(=O)C1=C(C(=O)OC)[C@@H]2N(Cc3ccccc3)c3ccccc3[C@@]23C[C@@H](C(=O)OC)N(S(=O)(=O)c2ccc(Br)cc2)C3=N1	-3.2%[9.22 µM]	nt	nt	nt	nt
CC(C)CCC1=NN(C(=O)c2ccco2)C(O)(C(F)(F)F)C1 (stereo not given)	nt	2.9%	-0.7%	-0.2%	-2.7%
O=C1CC2C(CC(OC(=O)c3ccc(-c4ccccc4)cc3)C2CO)O1 (stereo not given)	?	16.4%	?	12µM*	?
Cc1cccc(C2=N/C(=C\c3cccs3)C(=O)O2)c1	1.3%	-1.5%	3.4%	2.13µM*	2.1%
O=C(c1ccc(CSc2nc3ccncc3n2Cc2cccc(F)c2)cc1)N1CCCCC1	-14.5%	nt	nt	?	nt
CCOc1cccc(NC(=O)c2cccc(F)c2)c1	4.0%	9.2%	5.3%	?	7.9%
COc1ccc2nc(NC(=O)c3ccccc3-c3ccccc3C(=O)O)sc2c1	-1.4%	-1.5%	6.2%	?	-12.1%
O=C(N/N=C/c1ccccc1F)c1csc2c1CCCC2	8.91µM*	1.12µM*	?	2.69µM*	1.26µM*
CCn1cnc2cc(NC(=O)c3cccs3)ccc21	12.6µM*	3.55µM*	?	15.1µM*	2.24µM*
COc1ccc(-c2[nH]nc3nc(-c4cc(OC)c(OC)c(OC)c4)cc(C(=O)O)c23)cc1	nt	nt	nt	2.69µM*	nt
Cc1cccc(NC(=O)c2cccc(C(=O)Nc3cccc(C)c3)c2)c1	nt	2.1%	2.8%	-7.5%	-3.0%[1.84 µM]
O=C(Nc1ccc(-c2cn3ccccc3n2)cc1)c1cccs1	11.2µM*	1.78µM*	?	1.9µM*	3.55µM*
Cc1nc(NC(=O)c2ccccc2)sc1C	nt	1.78µM*	?	?	1.78µM*
C/C(=N\NC(=S)NC1CCCCC1)c1cccc(C(F)(F)F)c1	nt	-7.3%	-2.8%	-2.1%	-1.3%
O=C(COC(=O)c1cc2ccccc2cc1O)c1ccccc1	nt	0.4%	?	26.9µM*	4.6%
COc1ccc(CCN2C(=O)c3cccc4c(C(=O)N5CCCCC5)ccc(c34)C2=O)cc1OC	-74.0%	0.4%	-7.7%	-1.9%	-5.8%
Oc1ccc(Cl)cc1-c1cc(-c2ccccc2Cl)[nH]n1	?	-9.4%	12.7%	?	-1.0%
COCCCN=C1NN=C(c2cc(C)n(-c3ccccc3F)c2C)CS1	15.8%	?	-8.9%	2.39µM*	0.316µM*
SMILES	SMN2 splice enh	NPC1 prom act	ELG1 genotox	FLuc counter	Rab9 prom act
CC1(C)CN=C(N(Cc2ccccc2)C(=O)Nc2ccccc2)S1	-13.8%	?	?	15.1µM*	?
Cc1nc2c(s1)sc1ccccc12	-6.3%	12.4%	13.2%	23.9µM*	6.6%
CC(=O)c1cccc(NC(=O)c2cnn(-c3ccccc3)c2C)c1	nt	3.16µM*	?	9.53µM*	3.98µM*
O=C(c1cc(-c2ccc(F)cc2)on1)N1CCCCCC1	nt	0.891µM*	?	5.36µM*	1.41µM*
Cc1cccc(N=C2NC(=O)c3cc([N+](=O)[O-])ccc32)c1	5.2%	-4.3%	-7.2%	-8.2%	3.0%
CCN1C(=O)/C(=C/N2CCc3ccccc32)SC1=S	10µM*	2.82µM*	6.51µM*	?	3.16µM*
Cc1cc2c(s1)c1c(C)nn(Cc3ccccc3F)c(=O)c1n2C	nt	0.7%	nt	1.3%	1.1%
O=C(NCCc1cccs1)C(c1ccccc1)c1ccccc1	nt	-4.8%	-0.7%	8.7%	-3.6%
O=C(NCCc1ccccc1)c1ccc(NCC2CCCO2)c([N+](=O)[O-])c1 (stereo not given)	10µM*	?	?	?	?
N#Cc1ccc2c(c1)C[C@]1(c3ccsc3)Oc3c(c(=O)oc4ccccc34)C2O1	nt	-0.8%[1.84 µM]	nt	3.09µM*	-4.0%[1.84 µM]
O=c1c(C=NCCN2CCNCC2)c(-c2ccccc2)[nH]n1-c1ccc([N+](=O)[O-])cc1	nt	?	12.5%	?	?
C=C(C)CNC(=S)NNC(=O)CCn1c2ccc(Cl)cc2c2cc(Cl)ccc21	-9.0%	0.2%	-10.0%	2.9%	-2.9%
CC(=O)Nc1ccc(Nc2cc(C)nc3c(-c4ccc(Cl)cc4)cnn23)cc1	?	2.24µM*	6.2%	-17.4%	2.51µM*
Clc1ccc(C[n+]2csc3ccccc32)cc1	-2.5%	-0.3%	0.4%	6.75µM*	-7.2%
Cc1ccc(OCC(=O)O/N=C(\N)c2ccccn2)cc1C	nt	2.24µM*	8.2µM*	12µM*	?
N=c1oc2cc(O)ccc2cc1C(=O)Nc1ccc(Cl)cc1	nt	2.24µM*	?	3.01µM*	3.16µM*
O=S(=O)(c1cccc2nonc12)N1CCN(c2ccc(F)cc2)CC1	nt	-1.5%	6.0%	26.9µM*	-8.1%
CSc1nnc(-c2ccccc2Cl)o1	13.8%	9.9%	?	?	21.9%
COc1ccc(-c2nc(-c3ccccn3)no2)cc1	nt	0.1µM*	?	0.0953µM*	0.0398µM*
CCCCCSc1nnc2c(n1)[nH]c1c(C)cccc12	-11.7%	nt	nt	-12.0%	nt
O=C(OC[C@@H]1CCCN2CCCC[C@H]12)c1cc2ccccc2oc1=O	-0.5%	6.1%	-0.5%	0.9%	0.8%
CCCCCCC[C@@H](C/C=C/CCC(=O)N(C)C/C(=C/Cl)C/C(=C\C(=O)N1CC(OC)=CC1=O)OC)OC	nt	nt	2.06µM*	nt	nt
C=CCNc1nc(-c2cccs2)c(CC(=O)O)s1	nt	1.7%	-0.8%	-0.7%	-0.2%
O=C(c1cc(-c2ccc(Cl)cc2)on1)N1CCOCC1	3.16µM*	0.398µM*	0.92µM*	2.69µM*	1µM*
Cc1nnc(SCC(=O)NCc2ccc(N(C)C)cc2)c2nn(-c3ccccc3)c(C)c12	nt	nt	nt	-17.4%	nt
COc1cc2nc(Nc3cccc(F)c3)nc(N)c2cc1OC	3.0%	0.5%	-6.2%	?	0.2%
Cc1cc(NC(=O)c2n[nH]c(=O)c3ccccc23)ccc1Br	nt	?	?	4.6%	5.01µM*
CCCCN([C@H](CO)C(C)C)S(=O)(=O)c1ccccc1Br	nt	nt	-0.2%	nt	nt
Cc1cc(C)n(C(=O)CCCCCCCCC(=O)n2nc(C)cc2C)n1	-11.6%	-3.4%	1.2%	2.2%	-4.6%
